Data published in the supplement of paper PMC8728848.
Shown is part of a subset that was picked to be rich in the strongest signals.

What was measured:
Test in all cases: glycan array binding signal (z-score within array); higher = stronger binding
Details in all cases: glycan notation: IUPAC condensed, linker removed
[1] = target: Fuc(a1-2)Gal(b1-3)GlcNAc(b1-2)Man(a1-3)[Fuc(a1-2)Gal(b1-3)GlcNAc(b1-2)Man(a1-6)]Man(b1-4)GlcNAc(b1-4)GlcNAc
Summary of the method: (§1)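 Negative Z-scores can be read as non-binding. The Z-score is calculated within each array and then averaged across arrays of one protein sequence at different concentrations or buffers and across linkers. Arrays, 3228 in all, were curated from the Consortium for Functional Glycomics database and kept only where the protein sequence was available.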

[2] = target: Fuc(a1-2)Gal(b1-3)GlcNAc(b1-3)[Fuc(a1-2)Gal(b1-3)GlcNAc(b1-6)]GalNAc
Summary of the method: as §1

[3] = target: Fuc(a1-2)Gal(b1-4)GlcNAc(b1-3)Gal(b1-4)GlcNAc(b1-2)Man(a1-3)[Fuc(a1-2)Gal(b1-4)GlcNAc(b1-3)Gal(b1-4)GlcNAc(b1-2)Man(a1-6)]Man(b1-4)GlcNAc(b1-4)GlcNAc
Summary of the method: as §1

[4] = target: Fuc(a1-2)Gal(b1-4)GlcNAc(b1-3)[Fuc(a1-2)Gal(b1-4)GlcNAc(b1-6)]GalNAc
Summary of the method: as §1

[5] = target: Fuc(a1-2)Gal(b1-4)GlcNAc6S
Summary of the method: as §1

[6] = target: Fuc(a1-2)Gal6S(b1-3)GlcNAc6S
Summary of the method: as §1

[7] = target: Fuc(a1-2)[GalNAc(a1-3)]Gal(b1-4)GlcNAc(b1-6)GalNAc
Summary of the method: as §1

[8] = target: Fuc(a1-2)[GalNAc(a1-3)]Gal(b1-4)[Fuc(a1-3)]GlcNAc(b1-3)GalNAc
Summary of the method: as §1

[9] = target: Fuc(a1-3)GlcNAc
Summary of the method: as §1

[10] = target: Fuc(a1-3)[Gal(b1-4)]Glc6S
Summary of the method: as §1

[11] = target: Fuc(a1-3)[Gal(b1-4)]GlcNAc6S
Summary of the method: as §1

[12] = target: Fuc(a1-3)[Gal3S(b1-4)]GlcNAc6S
Summary of the method: as §1

[13] = target: Gal(a1-3)Gal(b1-4)[Fuc(a1-3)]GlcNAc
Summary of the method: as §1

[14] = target: Gal(b1-3)GalNAc
Summary of the method: as §1

[15] = target: Gal(b1-3)GalNAc(a1-3)[Fuc(a1-2)]Gal(b1-4)Glc
Summary of the method: as §1

[16] = target: Gal(b1-3)GlcNAc(b1-2)Man(a1-3)[Gal(b1-3)GlcNAc(b1-2)Man(a1-6)]Man(b1-4)GlcNAc(b1-4)GlcNAc
Summary of the method: as §1

[17] = target: Gal(b1-3)GlcNAc(b1-3)Gal(b1-4)GlcNAc
Summary of the method: as §1

[18] = target: Gal(b1-3)GlcNAc(b1-3)Gal(b1-4)GlcNAc(b1-2)[Gal(b1-3)GlcNAc(b1-3)Gal(b1-4)GlcNAc(b1-6)]Man(a1-6)[Gal(b1-3)GlcNAc(b1-3)Gal(b1-4)GlcNAc(b1-2)Man(a1-3)]Man(b1-4)GlcNAc(b1-4)[Fuc(a1-6)]GlcNAc
Summary of the method: as §1

[19] = target: Gal(b1-3)GlcNAc(b1-6)[Gal(b1-3)]GalNAc
Summary of the method: as §1

[20] = target: Gal(b1-3)GlcNAc6S
Summary of the method: as §1

[21] = target: Gal(b1-3)[Neu5Ac(b2-6)]GalNAc
Summary of the method: as §1

[22] = target: Gal(b1-4)GlcNAc(b1-2)Man(a1-6)[GlcNAc(b1-2)Man(a1-3)]Man(b1-4)GlcNAc(b1-4)GlcNAc
Summary of the method: as §1

[23] = target: Gal(b1-4)GlcNAc(b1-3)Gal(b1-4)GlcNAc(b1-3)Gal(b1-4)GlcNAc(b1-2)Man(a1-3)[Gal(b1-4)GlcNAc(b1-3)Gal(b1-4)GlcNAc(b1-3)Gal(b1-4)GlcNAc(b1-2)Man(a1-6)]Man(b1-4)GlcNAc(b1-4)GlcNAc
Summary of the method: as §1

[24] = target: Gal(b1-4)GlcNAc(b1-3)Gal(b1-4)GlcNAc(b1-3)Gal(b1-4)GlcNAc(b1-3)Gal(b1-4)GlcNAc(b1-2)Man(a1-3)[Gal(b1-4)GlcNAc(b1-3)Gal(b1-4)GlcNAc(b1-3)Gal(b1-4)GlcNAc(b1-3)Gal(b1-4)GlcNAc(b1-2)Man(a1-6)]Man(b1-4)GlcNAc(b1-4)[Fuc(a1-6)]GlcNAc
Summary of the method: as §1

[25] = target: Gal(b1-4)GlcNAc(b1-3)Gal(b1-4)GlcNAc(b1-3)Gal(b1-4)GlcNAc(b1-3)Gal(b1-4)GlcNAc(b1-2)[Gal(b1-4)GlcNAc(b1-3)Gal(b1-4)GlcNAc(b1-3)Gal(b1-4)GlcNAc(b1-3)Gal(b1-4)GlcNAc(b1-6)]Man(a1-6)[Gal(b1-4)GlcNAc(b1-3)Gal(b1-4)GlcNAc(b1-3)Gal(b1-4)GlcNAc(b1-3)Gal(b1-4)GlcNAc(b1-2)Man(a1-3)]Man(b1-4)GlcNAc(b1-4)[Fuc(a1-6)]GlcNAc
Summary of the method: as §1

[26] = target: Gal(b1-4)GlcNAc(b1-3)GalNAc
Summary of the method: as §1

[27] = target: Gal(b1-6)Gal
Summary of the method: as §1

B1: Agalectin (Anopheles gambiae) (protein)
chain: MSNRPFTAKFPRYPENGDEVFIRGKLKDDAKSFSVNFCLPRPAQVAEHQTPPYIALHFKTIYDERDDTSRVVLNWKNLQWQQEEVLDNYWHVDRSQTFRVVFRLHEDCIKVFVNSVDHPPDYQFPVQLPLDQIESIELWDDVEHVEEISFRYDNGNSY
[1]
  glycan array binding signal (z-score): 5.71
[2]
  glycan array binding signal (z-score): 4.19
[3]
  glycan array binding signal (z-score): -0.148
[4]
  glycan array binding signal (z-score): -0.321
[5]
  glycan array binding signal (z-score): -0.769
[6]
  glycan array binding signal (z-score): -0.208
[7]
  glycan array binding signal (z-score): 0.074
[8]
  glycan array binding signal (z-score): -0.12
[9]
  glycan array binding signal (z-score): -1.07
[10]
  glycan array binding signal (z-score): -0.632
[11]
  glycan array binding signal (z-score): 0.34
[12]
  glycan array binding signal (z-score): -0.759
[13]
  glycan array binding signal (z-score): -0.066
[14]
  glycan array binding signal (z-score): -0.47
[15]
  glycan array binding signal (z-score): -0.559
[16]
  glycan array binding signal (z-score): 1.66
[17]
  glycan array binding signal (z-score): -0.854
[18]
  glycan array binding signal (z-score): 3.14
[19]
  glycan array binding signal (z-score): -1.37
[20]
  glycan array binding signal (z-score): -1.14
[21]
  glycan array binding signal (z-score): 0.408
[22]
  glycan array binding signal (z-score): -0.688
[23]
  glycan array binding signal (z-score): 2.89
[24]
  glycan array binding signal (z-score): 3.26
[25]
  glycan array binding signal (z-score): -0.07
[26]
  glycan array binding signal (z-score): -0.509
[27]
  glycan array binding signal (z-score): -1.18
